G9a inh: qHTS Assay for Inhibitors of Histone Lysine Methyltransferase G9a | actives 8.8% (n = 350,000) | G9a H3K9 monomethylation, AlphaScreen, 2 h | Potency, µM (titrated, usually from 102 µM), for inactives: top-dose activity, negative = inhibition, hits mostly inhibitors | Histone-lysine N-methyltransferase EHMT2 (Homo sapiens), Q96KQ7 | AID 504332, 2011; further: on the % scale 0 is the no-effect control and ±100 the full control effect; nearly all actives have a fitted effect of over 75% in size
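AlphaScreen read-out: biotin-H3K9 peptide (500 nM) methylation by 20 nM enzyme with 20 uM SAM, 2 h at room temperature after 15 min compound preincubation; anti-monomethyl H3K9 antibody plus donor/acceptor beads, 10 min dark.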
HP1b chromo inh: HTS for Inhibitors of HP1-beta Chromodomain Interactions with Methylated Histone Tails; Chromobox protein homolog 1 (Homo sapiens), P83916; AlphaScreen HP1-beta / biotin-H3K9me3 peptide binding; Potency, µM (series often up to 114 µM), for inactives: at the highest dose activity change, negative = inhibition, usual class: inhibitors; actives 0.56% (n = 390,000); AID 540317, 2011; further: nearly all actives have a fitted effect of over 70% in size
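Compound inhibition of the preformed complex between 50 nM HP1-beta and 50 nM biotinylated H3K9me3 peptide was read by AlphaScreen. Buffer was PBS pH 7.4 with 0.01% Tween-20. Incubations ran 30 min at room temperature, with 10 ug/mL donor/acceptor beads.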
GLS inh: qHTS for Inhibitors of Glutaminase (GLS); AID 624170, 2012; GLS enzymatic activity, qHTS titration; actives 0.21% (n = 410,000); Potency, µM (highest dose often 45.5 µM), without a hit: top-dose activity change, negative = inhibition, usual class: inhibitors; further: on the % scale 0 is the no-effect control and ±100 the full control effect
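Glutamate formation by hKGA was monitored fluorometrically using coupled glutamate oxidase, HRP and Amplex Red. Substrate was added as 1 mM L-glutamine solution; incubation was 30 min at RT after an initial read.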
BAZ2B block: qHTS Assay for Inhibitors of BAZ2B; AID 504333, 2011; AlphaScreen BAZ2B-H3K14Ac peptide displacement; Bromodomain adjacent to zinc finger domain protein 2B (Homo sapiens), Q9UIF8; actives 4.4% (n = 360,000); Potency, µM (series often up to 114 µM), inactives show top-dose activity change, negative = inhibition, hits mostly inhibitors; further: on the % scale 0 is the no-effect control and ±100 the full control effect; nearly all actives have a fitted effect of over 60% in size
Target sequence (Q9UIF8 whole entry, looked up, the tested form may be a part): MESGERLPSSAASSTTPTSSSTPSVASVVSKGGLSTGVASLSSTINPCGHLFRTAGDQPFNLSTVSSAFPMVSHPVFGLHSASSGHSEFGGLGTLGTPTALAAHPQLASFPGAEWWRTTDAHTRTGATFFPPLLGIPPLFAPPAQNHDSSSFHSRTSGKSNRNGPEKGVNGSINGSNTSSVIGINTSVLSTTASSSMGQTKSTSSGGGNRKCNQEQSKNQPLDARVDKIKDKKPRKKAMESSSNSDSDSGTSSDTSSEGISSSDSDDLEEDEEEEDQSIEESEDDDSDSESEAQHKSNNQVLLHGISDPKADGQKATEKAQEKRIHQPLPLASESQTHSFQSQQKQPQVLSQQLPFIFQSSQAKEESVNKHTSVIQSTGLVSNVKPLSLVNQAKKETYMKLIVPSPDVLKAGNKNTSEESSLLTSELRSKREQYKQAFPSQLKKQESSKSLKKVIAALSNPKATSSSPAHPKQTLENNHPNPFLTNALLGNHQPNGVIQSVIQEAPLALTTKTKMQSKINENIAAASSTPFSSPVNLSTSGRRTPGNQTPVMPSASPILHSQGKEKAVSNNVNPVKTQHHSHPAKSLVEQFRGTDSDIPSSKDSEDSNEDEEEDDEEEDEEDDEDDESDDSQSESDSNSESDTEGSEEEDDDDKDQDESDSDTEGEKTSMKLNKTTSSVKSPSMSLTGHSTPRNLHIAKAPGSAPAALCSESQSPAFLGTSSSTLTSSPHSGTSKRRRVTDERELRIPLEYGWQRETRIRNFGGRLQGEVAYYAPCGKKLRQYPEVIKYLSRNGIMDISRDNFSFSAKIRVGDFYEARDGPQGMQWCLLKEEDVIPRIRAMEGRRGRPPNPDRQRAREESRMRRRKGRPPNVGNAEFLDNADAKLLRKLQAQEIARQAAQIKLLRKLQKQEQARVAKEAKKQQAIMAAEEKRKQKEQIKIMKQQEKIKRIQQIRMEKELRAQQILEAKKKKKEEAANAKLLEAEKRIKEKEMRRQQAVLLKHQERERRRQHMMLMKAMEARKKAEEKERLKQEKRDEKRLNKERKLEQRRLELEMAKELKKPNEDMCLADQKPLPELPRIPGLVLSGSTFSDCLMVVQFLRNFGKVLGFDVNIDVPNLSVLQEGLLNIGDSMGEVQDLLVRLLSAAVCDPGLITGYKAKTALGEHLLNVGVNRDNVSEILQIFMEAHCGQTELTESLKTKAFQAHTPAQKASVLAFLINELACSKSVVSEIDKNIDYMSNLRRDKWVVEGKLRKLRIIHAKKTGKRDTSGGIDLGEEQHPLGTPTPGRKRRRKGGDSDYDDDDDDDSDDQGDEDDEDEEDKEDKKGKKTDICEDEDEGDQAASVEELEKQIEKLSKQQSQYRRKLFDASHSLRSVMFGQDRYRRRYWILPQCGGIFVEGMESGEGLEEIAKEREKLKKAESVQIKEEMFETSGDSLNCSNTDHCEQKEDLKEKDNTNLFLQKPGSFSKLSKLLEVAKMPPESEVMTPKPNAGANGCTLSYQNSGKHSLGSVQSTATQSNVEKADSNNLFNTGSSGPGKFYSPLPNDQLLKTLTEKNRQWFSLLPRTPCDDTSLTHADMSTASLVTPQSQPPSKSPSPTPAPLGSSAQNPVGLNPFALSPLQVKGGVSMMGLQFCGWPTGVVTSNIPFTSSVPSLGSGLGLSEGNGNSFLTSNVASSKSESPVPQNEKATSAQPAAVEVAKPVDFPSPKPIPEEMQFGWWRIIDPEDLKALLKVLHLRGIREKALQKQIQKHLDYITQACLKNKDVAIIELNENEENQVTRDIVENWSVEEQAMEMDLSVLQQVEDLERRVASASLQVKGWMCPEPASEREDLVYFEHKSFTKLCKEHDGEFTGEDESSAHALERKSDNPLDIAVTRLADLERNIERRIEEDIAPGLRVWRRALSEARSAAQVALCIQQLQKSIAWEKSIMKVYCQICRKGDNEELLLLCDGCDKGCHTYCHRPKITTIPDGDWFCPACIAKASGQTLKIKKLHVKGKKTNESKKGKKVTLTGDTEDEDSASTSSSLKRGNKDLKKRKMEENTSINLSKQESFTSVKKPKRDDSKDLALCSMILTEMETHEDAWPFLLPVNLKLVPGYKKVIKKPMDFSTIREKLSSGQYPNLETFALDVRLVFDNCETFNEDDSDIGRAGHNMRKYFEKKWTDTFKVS
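Inhibition is scored as reduced AlphaScreen emission. The BAZ2B/b-H3(5-23)K14Ac complex (50 nM each) in PBS pH 7.4, 0.01% Tween-20 meets compound (up to 110 uM) for 30 min at RT before bead addition.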
JMJD2A Tudor inh: qHTS Assay for Inhibitors of JMJD2A-Tudor Domain | Lysine-specific demethylase 4A (Homo sapiens), O75164 | AlphaScreen JMJD2A-Tudor / H3K4me3 peptide binding | Potency, µM (top dose mostly 114 µM), without a hit: top-dose activity change, negative = inhibition, actives largely listed as inhibitors | actives 4.4% (n = 390,000); further: on the % scale 0 is the no-effect control and ±100 the full control effect; nearly all actives have a fitted effect of over 50% in size
Numbers without * were called inactive; ? = inconclusive; · = no result shown; [ ] = another dose, or the depositor's remark. This is a sample that favours compounds with a hit; in the whole collection about 10% have one here. The call rests on the fitted dose curve; in most records, active means well fitted curve in the direction sought with a large enough effect; inconclusive means small, poorly fitted or top-dose-only effect, or another doubt; inactive means no such curve, though single readings can be large; an effect the other way counts as inactive or inconclusive. Potency means the concentration at half of the fitted maximal effect.

SMILES	G9a inh	HP1b chromo inh	GLS inh	BAZ2B block	JMJD2A Tudor inh
Cc1cccc(NC(c2ccccc2F)c2ccc3ccc(C)nc3c2O)n1 (centres undefined)	-6.9%[59 µM]	18.9%	0.8%	-8.7%	?
COc1ccc(OC)c2c1nc1n2CCS1	1.78µM*	?	2.3%	-22.0%	-8.2%
COC(=O)c1cc(NC2c3ccccc3C(=O)N2Cc2ccco2)cc(C(=O)OC)c1 (centres undefined)	-1.4%	25.5%	12.4%	-3.2%	-9.7%
CCC(=O)N1CCCc2cc(S(=O)(=O)N3CCC(C(=O)Nc4ccccc4CC)CC3)ccc21	17.0%[59 µM]	4.3%[57 µM]	-9.4%	-9.8%	-21.3%
CC1(Cc2cccc(C(F)(F)F)c2)C(=O)Nc2ccc(-c3ccc(F)c(Cl)c3)cc21 (centres undefined)	·	·	-1.8%	·	·
COC(=O)CN1C(=O)N/C(=C/c2ccc(C)o2)C1=O	25.1µM*	-15.8%	11.1%	2.3%	-28.5%
CCOC(=O)C1=C(C)NC2=C(C(=O)c3ccccc32)C1c1ccc(O)cc1 (centres undefined)	?	-23.8%	12.3%	?	?
CCOC(=O)CSc1nc(N)c(C#N)c(-c2ccc(OCC)cc2)c1C#N	44.7µM*	20.0%	3.3%	-4.2%	-10.4%
COC(=O)CCCCCCCCCC[N+]1(C)CCCCC1	15.8µM*	13.1%	7.4%	-35.5%	?
O=C(Oc1c(CN2CCOCC2)cc(Cl)c2cccnc12)c1ccccc1Cl	2.6%	34.1%	?	11.2µM*	50.1µM*
COC(=O)CCC(=O)OC1(C)C(=O)C=C2C=C(c3ccsc3)OC=C2C1=O (centres undefined)	·	?	12.6µM*	·	50.1µM*
CC(/C=N/n1c(-c2ccncc2)n[nH]c1=S)=C\c1ccco1	·	-5.2%	?	?	5.01µM*
S=c1nc(-c2cc(Cl)cc(Cl)c2)[nH][nH]1	22.4µM*	-1.0%	4.2%	-5.4%	79.4µM*
O=C(O)c1cccnc1SC1CC(=O)N(c2cccc(C(F)(F)F)c2)C1=O (centres undefined)	35.5µM*	41.8%	13.2%	8.0%	-21.3%
CSc1cccc(NC(=O)c2nnn(CC(=O)Nc3cc(C)cc(C)c3)c2N)c1	6.4%[59 µM]	13.4%	?	-16.5%	14.1µM*
COc1ccc(C2CC(c3ccccc3)=NN2C(=O)COC(=O)c2cccnc2)cc1 (centres undefined)	17.8µM*	38.2%	0.9%	-37.3%	-8.1%
O=C(N/N=C/c1ccsc1)c1c[nH]c2ccccc12	·	31.6%	3.3%	-13.7%	-5.5%
O=C(Cc1cccs1)N1CCN(c2ccc(F)cc2)CC1	8.9%[59 µM]	25.5%	26.6%	3.8%	-1.1%
CO/N=C(/C(=O)N[C@H]1C(=O)N2C(C(=O)O)=C(COC(C)=O)CSC12)c1csc(N)n1 (some centres undefined)	2.9%[2.33 µM]	·	·	·	·
CCNC(=O)CC1S/C(=N/N=C(\C)c2ccccc2)NC1=O (centres undefined)	47.4%	20.0%	3.6%	-24.5%	?
O=C1C=C(O)c2[nH]c(=O)ccc2C1=O	·	-9.8%	?	·	10µM*
COc1ccc(CNC(=O)c2ccc(N3CCCC3)c(NC(=O)NCc3ccc(F)cc3)c2)cc1	?	2.7%	-3.3%	-23.6%	?
CCCN1CCN(CCCNC(=O)c2c(C)nn(-c3ccc(F)cc3)c2-n2cccc2)CC1	0.8%[59 µM]	32.3%	2.0%	-12.4%	7.2%
CNc1nc(-c2ccc3c(c2)CCN3C(=O)c2ccccc2F)c(C)s1	35.5µM*	-4.8%	9.0%	-15.1%	-30.5%
Cc1ccc(SCCN2CCC(O)CCC2=O)cc1 (centres undefined)	-4.1%	21.2%	0.0%	1.1%	-13.2%
SMILES	G9a inh	HP1b chromo inh	GLS inh	BAZ2B block	JMJD2A Tudor inh
CCc1ccc(NC(=O)c2cc(-c3ccc(F)cc3)on2)cc1	16.4%[59 µM]	6.1%[57 µM]	-5.6%	-9.5%	-8.2%
c1ccc2c(NC3CCNCC3)nc(-c3ccoc3)nc2c1	15.0%[0.501 µM]	·	·	·	·
O=C(O)c1cc(-c2ccccc2)n(-c2ccccc2C(=O)O)n1	?	-3.8%	15.0%	12.4%	28.2µM*
FC(F)(F)c1ccc(Cl)c(-n2c(-c3ccco3)n[nH]c2=S)c1	10µM*	50.3%	-0.1%	-12.8%	?
COC(=O)C1N[C@@H]([C@@H](NC(=O)COc2ccccc2)C(=O)NCc2ccc(OC)cc2)SC1(C)C (some centres undefined)	·	32.1%	2.1%	·	-9.4%
COc1ccc([C@]23Cc4cc(OC)c(OC)cc4C(O2)C2=C(CC(C)(C)CC2=O)O3)cc1	9.2%[2.33 µM]	·	·	-30.5%[22.9 µM]	·
O=C(CSc1nc(-c2ccccc2)c(-c2ccccc2)[nH]1)N1CCN(S(=O)(=O)c2ccccc2)CC1	3.16µM*	-1.2%	-19.8%	-35.5%	?
Cc1ccc(N2CCN(C(=O)c3c(C)oc4nc(C)nc(N5CCCC5)c34)CC2)c(C)c1	-28.2%[59 µM]	27.8%	7.3%	1.7%[57.1 µM]	-13.9%
Cc1cc(C)c2nc(NNC(=O)c3ccc(S(=O)(=O)N4CCc5ccccc5C4)cc3)sc2c1	39.8µM*	-4.2%	20.8%	?	?
COc1ccc(CCC(=O)OCC(=O)Nc2ccc3[nH]c(=O)[nH]c3c2)cc1	-35.5%	28.1%	-8.7%	-4.7%	-9.0%
COc1ccc(N2CCN(CCCNC(=O)c3c(C)nn(-c4ccc(F)cc4)c3-n3cccc3)CC2)cc1	4.47µM*	-11.2%	20.7%	50.1µM*	?
C=CCn1c(-c2ccc(OC)cc2)nc2ccccc21	-1.1%[12.7 µM]	33.8%	0.7%	-12.6%	6.1%
CC(C)C1Cc2c(sc3ncnc(NN)c23)CO1 (centres undefined)	-12.2%[2.33 µM]	22.3%	11.2µM*	28.2µM*	25.1µM*
C[C@@]12CC[C@@H]3c4ccc(O)cc4CC[C@H]3[C@H]1C[C@@H](O)[C@H]2O	24.4%[21.5 µM]	·	·	·	·
COc1ccccc1N1CCN(/N=C/c2cc([N+](=O)[O-])ccc2Cl)CC1	?	-20.3%	3.0%	7.94µM*	?
CCCC(=O)OCc1cnc(C)c2oc(=O)c(C(=O)Nc3ccc(F)cc3C)cc12	1.1%[59 µM]	5.4%	0.8%	-1.5%	-16.9%
O=C(/C=C/c1cccs1)N1CCN(c2ccc(O)cc2)CC1	7.94µM*	?	7.08µM*	-36.6%	?
N#Cc1ccc(/C=C/C(=O)c2ccco2)cc1	14.1µM*	31.7%	-1.5%	-3.2%	-0.7%
CC(=O)c1ccc(NC(=O)C(C)OC(=O)C2CCN(c3ccc(C(F)(F)F)cn3)CC2)cc1 (centres undefined)	?	33.6%	11.0%	3.7%	-13.8%
CCc1cccc(NC(=O)C(CC)n2nc(C)c3sc4ccccc4c3c2=O)c1 (centres undefined)	-32.9%[59 µM]	42.7%	-0.6%	3.5%	-5.6%
O=[N+]([O-])c1ccccc1N/N=C/c1cc2ccccc2nc1Cl	50.1µM*	0.7%	3.5%	?	?
CC1(C)CC(=O)C2=C(C1)Nc1[nH]c(=S)[nH]c(=O)c1C2c1ccccc1 (centres undefined)	11.2µM*	-2.6%	-17.9%	-35.1%	44.7µM*

Source: PubChem
